Screening data as filed in PubChem BioAssay.
BAZ2B block – blocks human BAZ2B; Q9UIF8; AlphaScreen BAZ2B-H3K14Ac peptide displacement; Potency, µM (highest dose often 114 µM), hits mostly inhibitors; 360,000 compounds, 4.4% hits; also: nearly all actives have a fitted effect of over 60% in size
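AlphaScreen displacement of biotin-H3(5-23)K14Ac peptide (50 nM final) from BAZ2B (50 nM final) in PBS pH 7.4, 0.01% Tween-20; complex preformed 30 min RT, then compounds (top 110 uM) 30 min RT, beads 20 min dark.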
Sfp inh – Sfp phosphopantetheinyl transferase inhibition; Q9F4F7; Biochemical Sfp PPTase activity, qHTS; Potency, µM, usual class: inhibitors; 310,000 compounds, 3.5% hits;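 also: the enzyme is Sfp with the accession as filed and its product quenches rhodamine fluorescence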
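With Hepes-Na pH 7.6 buffer containing 10 mM MgCl2, Sfp (15 nM) modified BHQ-2-YbbR (12.5 uM) using rhodamine-CoA (5 uM). Two reads 30 minutes apart at 525/598 nm yielded each well's rate.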
G9a block – inhibitors of human histone lysine methyltransferase G9a | AID 504332 | Potency, µM (series often up to 102 µM), usual class: inhibitors | 350,000 compounds, 8.8% hits | G9a H3K9 monomethylation, AlphaScreen, 2 h; also: nearly all actives have a fitted effect of over 75% in size
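Quantitative HTS format: methyltransferase activity on a biotin-tagged H3K9 peptide is measured by AlphaScreen, using a rabbit anti-monomethyl-H3K9 antibody with streptavidin donor and anti-IgG acceptor beads. Final levels are 20 nM enzyme, 500 nM peptide, 20 uM SAM; 2 h RT.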
PLK1 PBD inh – PLK1 (human) polo-box domain binding inhibition; Plk1 PBD binding of FITC phosphopeptide, fluorescence polarization; 360,000 compounds, 2.8% hits; Potency, µM, actives largely listed as inhibitors; P53350; AID 720504; also: series mostly up to about 57 µM; nearly all actives have a fitted effect of over 65% in size
Target sequence (P53350 whole entry, looked up, the tested form may be a part): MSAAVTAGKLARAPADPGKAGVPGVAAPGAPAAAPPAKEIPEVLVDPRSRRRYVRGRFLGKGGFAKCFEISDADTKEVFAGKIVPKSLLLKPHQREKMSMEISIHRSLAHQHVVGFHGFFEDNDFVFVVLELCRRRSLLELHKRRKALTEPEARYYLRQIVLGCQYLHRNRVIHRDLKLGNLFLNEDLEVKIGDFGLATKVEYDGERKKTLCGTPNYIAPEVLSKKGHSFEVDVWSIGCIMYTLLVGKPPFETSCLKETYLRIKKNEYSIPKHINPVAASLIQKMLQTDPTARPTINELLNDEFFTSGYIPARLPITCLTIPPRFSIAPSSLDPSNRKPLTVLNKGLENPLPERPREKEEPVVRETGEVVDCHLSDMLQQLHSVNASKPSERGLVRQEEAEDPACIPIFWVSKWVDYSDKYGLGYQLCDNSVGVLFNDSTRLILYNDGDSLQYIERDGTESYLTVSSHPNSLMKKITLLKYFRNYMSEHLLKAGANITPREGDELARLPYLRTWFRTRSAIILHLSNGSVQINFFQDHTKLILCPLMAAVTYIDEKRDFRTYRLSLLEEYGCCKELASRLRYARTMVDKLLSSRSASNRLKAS
JMJD2A Tudor – inhibitors of human JMJD2A Tudor domain; O75164; AlphaScreen JMJD2A-Tudor / H3K4me3 peptide binding; Potency, µM (doses to about 114 µM), hits mostly inhibitors; 390,000 compounds, 4.4% hits; AID 504339; also: nearly all actives have a fitted effect of over 50% in size
HP1b binding inh – blocks HP1-beta chromodomain binding to methylated histone tails. P83916. AlphaScreen HP1-beta / biotin-H3K9me3 peptide binding. AID 540317. 390,000 compounds, 0.56% hits. Potency, µM (titrated, usually from 114 µM), usual class: inhibitors; also: nearly all actives have a fitted effect of over 70% in size
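AlphaScreen: HP1-beta (50 nM) preformed 30 min with biotin-H3(1-18)K9me3 peptide (50 nM) in PBS pH 7.4, 0.01% Tween-20. Compound added for 30 min at RT, then streptavidin donor/nickel chelate acceptor beads (10 ug/mL) for 30 min.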
Large screens that a line does not name were inactive; ! = a repeat was not active. Sampled rows, rich in hits. Any-hit rate of the full collection: about 12%. Calls follow the shape of the dose curve; as a rule, active = well fitted curve in the direction sought with a large enough effect; inconclusive = small, poorly fitted or top-dose-only effect, or another doubt; inactive = no such curve, though single readings can be large; an effect the other way counts as inactive or inconclusive.

CN(C)c1ccc(NC(=O)c2sc(SCC(=O)Nc3nccs3)nc2N)cc1	BAZ2B block 40µM, G9a block inconclusive, JMJD2A Tudor inconclusive, HP1b binding inh inconclusive
CSc1ccc2c(c1)C(N1CCN(C)CC1)Cc1ccccc1S2 (stereo not given)	BAZ2B block inconclusive, G9a block 18µM!, JMJD2A Tudor 63µM
CCOC(=O)Cc1csc(NC(=O)c2csc3c2CCCC3)n1	G9a block 35µM
Cc1ccc(OCc2ccc(C(=O)O)o2)c([N+](=O)[O-])c1	G9a block 50µM
CN(Cc1ccccc1)C(=O)c1[nH]cnc1C(=O)Nc1nccs1	BAZ2B block 25µM, PLK1 PBD inh inconclusive, JMJD2A Tudor 56µM (no result: Sfp inh)
COc1ccc(C)cc1NS(=O)(=O)c1cc(Br)cc2c1N(C(C)=O)C(C)C2 (stereo not given)	none (no result: Sfp inh, PLK1 PBD inh)
N#Cc1ccccc1OCC(=O)NC1CCCCC1	none (no result: BAZ2B block, Sfp inh, G9a block)
Cc1cccc(C(C)(C)C)c1OCCn1ccnc1	BAZ2B block 79µM, G9a block 18µM, JMJD2A Tudor 1.3µM, HP1b binding inh 50µM
Cc1nc(-c2ccc(S(=O)(=O)N3CCCN(CCc4ccccc4)CC3)s2)cs1	BAZ2B block 56µM, G9a block 50µM, JMJD2A Tudor inconclusive
CCC(C)(C)NC(=O)C(c1ccccc1Cl)N(C(=O)CCC(=O)Nc1cc(C)on1)C(C)(C)C (stereo not given)	PLK1 PBD inh inconclusive, JMJD2A Tudor 56µM
Cc1cc(S(=O)(=O)Nc2cc3c(cc2NCc2ccccc2)n(C)c(=O)n3C)ccc1F	BAZ2B block inconclusive, G9a block 14µM (no result: Sfp inh, PLK1 PBD inh)
COc1ccccc1CNS(=O)(=O)c1cc(CN2C(=O)c3cccnc3C2=O)ccc1OC	BAZ2B block 56.2µM
COc1ccc(C2CC(c3cccs3)=NN2c2nc(-c3ccccc3)cs2)cc1OC (stereo not given)	Sfp inh 45µM, G9a block inconclusive, PLK1 PBD inh inconclusive
Cc1c(Cl)sn(-c2ccc(Cl)cc2)c1=O	BAZ2B block 40µM, Sfp inh 0.71µM, G9a block 0.71µM, PLK1 PBD inh 2.7µM, JMJD2A Tudor 3.2µM, HP1b binding inh inconclusive
CCOc1ccc(N(CC(=O)N/N=C/c2ccc(OC(C)C)cc2)S(C)(=O)=O)cc1	BAZ2B block 56µM, G9a block inconclusive, JMJD2A Tudor inconclusive
COc1ccc(Cc2nc3ccc(C(=O)N(C)Cc4nccs4)cc3o2)cc1OC	PLK1 PBD inh 30µM, JMJD2A Tudor inconclusive (no result: G9a block)
CC(=O)NCCCc1nc2ccccc2n1Cc1c(F)cccc1Cl	none (no result: G9a block)
CC1CN(C(C)C)C(C)CC1OC(=O)c1ccccc1 (stereo not given)	none
CC(=O)N1CCc2c(sc(NC(=O)Cc3ccc(C)cc3C)c2C#N)C1	PLK1 PBD inh 26.7µM, JMJD2A Tudor inconclusive
CCCN1CCC2(CC1)NC(C(=O)O)Cc1c2[nH]c2ccccc12 (stereo not given)	BAZ2B block inconclusive, G9a block 14µM
O=C(Nc1ccc(N2CCCCCC2)cc1)c1cccc(S(=O)(=O)N2CCOCC2)c1	BAZ2B block 32µM, G9a block 1.8µM, JMJD2A Tudor 25µM (no result: Sfp inh)
COc1cccc(Cn2c(=O)c(-c3cccc(C#N)c3)nc3cnc(Nc4ccccc4)nc32)c1	none (no result: BAZ2B block, PLK1 PBD inh, JMJD2A Tudor, HP1b binding inh)
COc1ccc(-c2csc(Nc3ccc(S(=O)(=O)Nc4cc(C)on4)cc3)n2)cc1	BAZ2B block inconclusive, G9a block 45µM, PLK1 PBD inh 19µM, JMJD2A Tudor inconclusive
COc1cc(/C=C/C(=O)NC2CCCCC2)cc(OC)c1OC	PLK1 PBD inh 27µM
O=c1[nH]c2cc3c(cc2cc1CN(Cc1nnnn1CC1CCCO1)C1CCCC1)OCO3 (stereo not given)	G9a block 12.6µM
COc1ccc2[nH]cc(CCO)c2c1	none (no result: BAZ2B block, PLK1 PBD inh, JMJD2A Tudor, HP1b binding inh)
CCOCCCNC(=S)N(Cc1ccccc1)Cc1nc2ccccc2c(=O)[nH]1	Sfp inh inconclusive, G9a block 10µM, PLK1 PBD inh inconclusive
COC(=O)c1ccc(-n2c(C)cc(/C=N/Nc3nc(C)cc(=O)[nH]3)c2C)cc1	BAZ2B block inconclusive
Cc1cc(=O)[nH]c(SCC(=O)Nc2nc3c(s2)CCCC3)n1	none
CCOC(=O)CSc1nc2c(c(-c3ccc(C)o3)c1C#N)CCCC2	Sfp inh 14µM, G9a block inconclusive
CCN(CC)C(=O)c1sc(NC(=O)c2c(OC)cccc2OC)c(C#N)c1C	G9a block 18µM, PLK1 PBD inh inconclusive
CCCCCCSc1ccc([C@H]2N[C@@](CC(C)C)(C(=O)OC)[C@H]3C(=O)N(C)C(=O)[C@@H]23)cc1OC	PLK1 PBD inh 21µM, JMJD2A Tudor inconclusive (no result: Sfp inh)
O=c1cc(-c2ccccc2Cl)oc2c(Br)ccc(O)c12	G9a block 56.2µM!
Cc1ccc(-n2nc(C)c3c2OC(N)=C(C#N)C3c2ccncc2)cc1 (stereo not given)	G9a block 44.7µM, JMJD2A Tudor inconclusive
O=C(c1cccs1)N1CCC(c2nc3c(nnn3Cc3ccccc3Cl)c(=O)[nH]2)CC1	none
COc1cc(/C=C2\SC(N)=NC2=O)cc(Br)c1O	BAZ2B block inconclusive
COc1cc(C#Cc2c(-c3cncn3C)n(C)c3ccc(-c4ccc5cc[nH]c5c4)cc23)cc(OC)c1	JMJD2A Tudor inconclusive (no result: BAZ2B block, Sfp inh, G9a block)
CCc1nc2cccnc2n1-c1ccc(CC(=O)Nc2ccccc2Cl)cc1	none (no result: Sfp inh, PLK1 PBD inh)
Fc1ccccc1Cn1c2[n+](c3ccc(C(F)(F)F)cc31)CCCCC2	Sfp inh inconclusive, G9a block inconclusive, JMJD2A Tudor inconclusive (no result: BAZ2B block)
NCC(=O)N[C@@H](CCCN=C(N)N)C(=O)NCC(=O)N[C@@H](CC(=O)O)C(=O)N[C@@H](CO)C(=O)O	none (no result: BAZ2B block, G9a block, PLK1 PBD inh, JMJD2A Tudor, HP1b binding inh)
Cc1ccc(C2=NN(C(=O)CCl)C(c3ccco3)C2)o1 (stereo not given)	G9a block 40µM, HP1b binding inh inconclusive
O=C(Cc1cccs1)Nc1nnc(SCC(=O)NC2CCCCC2)s1	G9a block inconclusive
Cc1ccccc1N=C/C=C1\N(C)c2ccccc2C1(C)C	G9a block inconclusive
Cc1ccc(-c2nn3c(C)nnc3s2)cc1NC(=O)c1ccc(Br)o1	G9a block inconclusive
CCSc1nnc2n(-c3ccc(OC)cc3)c(=O)c3c4c(sc3n12)CCCC4	none
CCOC(=O)c1c(NC(=O)c2ccccc2Cl)sc2c1CCCC2	none (no result: Sfp inh, PLK1 PBD inh)
CCOc1ccc(-n2nc3cc(C)c(N)cc3n2)cc1	BAZ2B block inconclusive (no result: G9a block)
COCCN(C(=O)c1ccc(OCC(C)C)cc1)c1c(N)n(Cc2ccccc2)c(=O)[nH]c1=O	G9a block 35µM (no result: Sfp inh)
Cn1ncc(Cl)c1C(=O)NCC1CCCO1 (stereo not given)	none (no result: G9a block)
CNC(=O)c1cnn2c(C)cc(C)nc12	none (no result: BAZ2B block, Sfp inh, G9a block, PLK1 PBD inh, HP1b binding inh)
CCOc1ccc(NCc2ccccc2OCc2cccc(F)c2)cc1	BAZ2B block inconclusive, G9a block 10µM, JMJD2A Tudor inconclusive
CN(c1ccccc1)S(=O)(=O)c1ccc(Cl)c(C(=O)Nc2nn[nH]n2)c1	BAZ2B block inconclusive, G9a block 28µM
CN(C)S(=O)(=O)c1ccc(/C(O)=C2/C(=O)C(=O)N(Cc3cccnc3)C2c2ccco2)cc1 (stereo not given)	BAZ2B block inconclusive, G9a block inconclusive, JMJD2A Tudor inconclusive
CCOc1ccccc1CNC(=O)c1sc2ncccc2c1-n1cccc1	none (no result: Sfp inh, PLK1 PBD inh)
Cc1ccc(N2CCN(S(=O)(=O)c3ccc(C)cc3)CC2)cc1	none
CCOC(=O)C1CCN(C(=O)CSc2nnc(-c3ccco3)n2-c2ccccc2)CC1	G9a block 44.7µM
CCn1c(SCC(=O)Nc2ccccc2)nc2c1c(=O)n(C)c(=O)n2C	none
O=C(CNC(=O)c1ccccc1)OCC(=O)N1N=C(c2ccc(Cl)cc2)CC1c1ccco1 (stereo not given)	PLK1 PBD inh inconclusive
